# TDP1 block: blocks human tyrosyl-DNA phosphodiesterase 1; Potency, µM (doses to about 130 µM), usual class: inhibitors; 0.28% of 350,000 active; recombinant TDP1, AlphaScreen DNA substrate cleavage; Q9NUW8; also: nearly all actives have a fitted effect of over 40% in size
#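 Recombinant human Tdp1 (E. coli-expressed, 1 nM final) preincubated with compounds 15 min at room temperature, then 5'-biotin/3'-phosphotyrosine-FITC DNA substrate (15 nM final) added for 5 min. AlphaScreen beads (10 ug/ml final) added 10 min; cleavage lowers signal.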
# APE1 inh: inhibitors of human APE1 endonuclease; recombinant APE1, TAMRA/BHQ-2 abasic DNA cleavage fluorescence; Potency, µM (series often up to 65.8 µM), hits mostly inhibitors; 0.35% of 350,000 active; AID 2517; also: nearly all actives have a fitted effect of over 55% in size
#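 Kinetic fluorescence read (525 ex/598 em nm, three reads 60 s apart) of AP-site incision; signal = third minus first read. Enzyme 0.75 nM, dual-labelled THF duplex 50 nM, compound preincubation 15 min RT.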
# FEN1 inh-1: human FEN1 inhibition | P39748 | Recombinant FEN1 flap cleavage, fluorescence, 15 min | 0.35% of 390,000 active | AID 588795 | Potency, µM (top dose mostly 114 µM), actives largely listed as inhibitors; also: nearly all actives have a fitted effect of over 65% in size
# Target sequence (P39748 whole entry, looked up): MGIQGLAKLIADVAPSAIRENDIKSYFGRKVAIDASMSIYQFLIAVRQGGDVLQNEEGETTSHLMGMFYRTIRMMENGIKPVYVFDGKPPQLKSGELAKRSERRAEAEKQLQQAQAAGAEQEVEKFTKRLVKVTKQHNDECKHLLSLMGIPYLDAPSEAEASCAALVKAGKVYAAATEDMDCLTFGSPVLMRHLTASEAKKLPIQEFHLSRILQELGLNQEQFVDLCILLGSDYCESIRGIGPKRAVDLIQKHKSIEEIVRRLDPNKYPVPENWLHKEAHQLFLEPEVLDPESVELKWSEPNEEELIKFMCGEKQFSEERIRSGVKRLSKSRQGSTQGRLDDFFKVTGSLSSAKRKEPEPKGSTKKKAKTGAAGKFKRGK
#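 With each library titrated from low to high concentration, compounds met 10 nM FEN1 for 15 min at room temperature before 50 nM substrate was added; readings at 0 and 15 min fed four-parameter Hill curve fits.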
# BLM inh: blocks DNA unwinding by human BLM helicase. AID 2528. 0.2% of 350,000 active. Potency, µM (titrated, usually from 56.1 µM), actives largely listed as inhibitors. recombinant BLM DNA unwinding, fluorescence dequenching; also: nearly all actives have a fitted effect of over 35% in size
# RECQ1 helicase: RECQ1 (human) helicase inhibition; 0.54% of 240,000 active; AID 2549; Potency, µM (highest dose often 57.3 µM), hits mostly inhibitors; P46063; RECQ1 DNA unwinding, red fluorescence kinetic read; also: nearly all actives have a fitted effect of over 30% in size
#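 50 nM RECQ1T1 preincubated 15 min with compound in Tris pH 8.0 buffer with MgCl2, DTT, Tween-20 and 2.5 ug/ml poly(dI-dC); started with 200 nM TAMRA/BHQ-2 forked duplex and 2 mM ATP. Unwinding read as fluorescence (525/598 nm), two reads 2 h apart.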
# FEN1 inh-2: FEN1 inhibition, cherry-pick retest; shares compounds with FEN1 inh-1; FEN1 flap cleavage, TAMRA/BHQ2 fluorogenic DNA substrate; Potency, µM, hits mostly inhibitors; 79% of 880 active; AID 720498; also: nearly all actives have a fitted effect of over 60% in size
# Numbers stand for hits; - = inactive; ? = inconclusive; . = no result shown; [ ] = remark or other dose. In the library only some 0.92% were active in any assay of this set; here they are far more common. Calls follow the shape of the dose curve; as a rule, active = well fitted curve in the direction sought with a large enough effect; inconclusive = small, poorly fitted or top-dose-only effect, or another doubt; inactive = no such curve, though single readings can be large; an effect the other way counts as inactive or inconclusive.
SMILES,TDP1 block,APE1 inh,FEN1 inh-1,BLM inh,RECQ1 helicase,FEN1 inh-2
O=C(Nc1cccc2cccnc12)OC(Cl)(Cl)Cl,-,.,-,.,.,.
CCOc1ccccc1NC(=O)CSc1ccc2nc(-c3ccccc3)cn2n1,-,.,-,-,.,.
O=C1c2cccc(NCCCNCCO)c2C(=O)c2cccc(NCCCNCCO)c21,.,.,3.5µM,.,.,4.3
O=[N+]([O-])c1ccc(C=Nc2ccc(Cl)c([N+](=O)[O-])c2)s1,-,?,.,-,?,.
CC1=C2[C@@H]([C@H](C)CC[C@H]2/C=C(\C)C(=O)O)[C@H](O)C1,-,-,.,.,-,.
O=C(O)c1ccccc1NS(=O)(=O)c1ccc(N/N=C/c2ccc(O)c(O)c2)c([N+](=O)[O-])c1,.,.,28µM,.,.,48
O=C(O)c1cn(C2CC2)c2cc(N3CCN(S(=O)(=O)c4ccc5c(c4)OCCO5)CC3)c(F)cc2c1=O,-,-,?,-,-,43
COCCNc1nc(-c2ccccc2)nc2ccccc12,-,-,-,-,-,.
CCN(CC)CCCNc1nc2ccccc2c2[nH]c3ccc(OC)cc3c12,.,.,3.5µM,.,.,2.7
Cc1cc(C)nc(NC(=O)CSc2nn(-c3ccccc3)c(=S)s2)n1,.,-,?,-,-,?
CC[C@@]1(O)C[C@H](O[C@H]2C[C@@H](N(C)C)[C@@H](O[C@H]3C[C@@H](O)[C@@H](O[C@H]4CCC(=O)[C@@H](C)O4)[C@@H](C)O3)[C@@H](C)O2)c2c(cc3c(c2O)C(=O)c2c(O)cccc2C3=O)[C@H]1C(=O)OC,.,.,.,-,.,.
O=C(COC(=O)c1ccc([N+](=O)[O-])o1)Nc1ncc(Cl)cc1Cl,-,-,?,.,.,11
Cc1c(N=Nc2c(-c3ccc([N+](=O)[O-])cc3)[nH]n(C(N)=S)c2=O)cccc1[N+](=O)[O-],-,-,?,-,-,67
CC1=C(C(=O)OC(C)C)C(c2ccc(Cl)cc2)n2c(s/c(=C\c3ccc(OCC(=O)O)cc3)c2=O)=N1 (configuration not stated),.,6.7µM,?,-,.,67
O=C(COC(=O)c1ccccc1)Nc1ncc([N+](=O)[O-])s1,.,3.4µM,45µM,.,.,67
O=S(=O)(N1CCN(c2nc(-c3cccs3)nc3ccccc23)CC1)C(F)(F)F,.,.,-,.,.,.
CC(=O)c1cccc(NC(=O)c2cccc(N3C(=O)c4ccccc4C3=O)c2)c1,.,-,?,-,.,?
CN(C)CCN(C)Cc1c2ccccc2c(CN(C)CCN(C)C)c2ccccc12,.,-,50µM,-,.,?
CCc1ccc(C(c2ccccc2)c2c(C)[nH]c3ccccc23)s1 (configuration not stated),-,.,-,-,.,.
Cc1cc2c(c(=O)n1-c1ccccc1)C1O[C@](c3ccsc3)(Cc3ccccc31)O2,.,-[12.4 µM],.,-[12.4 µM],.,.
CN1CCCC1CCNc1ccc2c(=O)c3ccccc3oc2c1 (configuration not stated),.,-,?,-,.,.
COCCN(CCOC)c1nc(C)nc2c1nc(-c1ccccc1)n2CCN1CCCC1,-,-,.,-,-,.
CN(C/C=C\c1ccccc1)Cc1cccc2ccccc12,-[21 µM],.,.,-,-,.
COc1ccc(/C=C/C(=O)NC(=S)Nc2cc([N+](=O)[O-])ccc2O)cc1OC,-,-,22µM,-,-,60
CC(C)OC(=O)[C@@H]1CC[C@H](C)[C@@H](CCCCO)O1,-,-,.,-,-,.
CCc1cccc(CC)c1N(COC)C(=O)Cn1c(C)nc2ccccc21,-[12.3 µM],.,-,-,.,.
Cc1cc(C)cc(N=Cc2ccc([N+](=O)[O-])s2)c1,-,-,?,-,-,5.4
O=[N+]([O-])c1ccc(Nc2nc(Cl)nc(NCCO)n2)cc1,-,-,-,-,-,.
c1cc2c(cc1Cc1cncc(Cc3ccc4c(c3)OCO4)c1)OCO2,.,.,-,.,.,.
NC(=O)c1ccc(N=Cc2ccc([N+](=O)[O-])s2)cc1,-,?,?,-,?,6.7

# Source: PubChem BioAssay (National Center for Advancing Translational Sciences (NCATS))
